FLuc counter = firefly luciferase modulation, counter-screen for miR-21 project; purified FLuc, Km substrates, luminescence inhibition; hit rate 6.9% among 360,000; Potency, µM (doses to about 57.5 µM), actives largely listed as inhibitors; AID 588342; further: nearly all actives have a fitted effect of over 55% in size
Target sequence (P08659 whole entry, looked up): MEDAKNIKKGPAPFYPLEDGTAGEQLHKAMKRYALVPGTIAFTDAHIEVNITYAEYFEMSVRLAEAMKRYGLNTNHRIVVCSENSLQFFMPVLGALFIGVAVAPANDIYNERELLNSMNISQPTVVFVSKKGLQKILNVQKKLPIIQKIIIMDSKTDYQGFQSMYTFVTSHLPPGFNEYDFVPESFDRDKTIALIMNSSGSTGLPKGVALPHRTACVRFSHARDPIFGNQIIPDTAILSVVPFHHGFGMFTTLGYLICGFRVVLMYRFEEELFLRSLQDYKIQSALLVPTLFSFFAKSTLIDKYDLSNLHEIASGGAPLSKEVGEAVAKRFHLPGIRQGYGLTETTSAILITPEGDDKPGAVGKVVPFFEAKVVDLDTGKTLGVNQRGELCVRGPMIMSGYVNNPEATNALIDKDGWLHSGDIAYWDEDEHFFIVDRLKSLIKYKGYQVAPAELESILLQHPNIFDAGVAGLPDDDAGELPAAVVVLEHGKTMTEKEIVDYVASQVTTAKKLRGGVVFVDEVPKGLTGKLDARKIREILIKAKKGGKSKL
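Biochemical qHTS of compounds, final roughly 60 µM downward over six points, against 10 nM purified firefly luciferase using Km concentrations of substrates (10 uM D-luciferin, 10 uM ATP) in Tris acetate pH 7.5 buffer; luminescence output.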
NPC1 prom act = NPC1 promoter activation | Huh7 NPC1 promoter luciferase reporter, 24 h | Potency, µM (highest dose often 9.22 µM), most hits filed as activators | hit rate 2.4% among 320,000 | AID 485313; further: nearly all actives have a fitted effect of over 60% in size
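Stably transfected Huh7 (NPC1 promoter→luciferase), 1500 cells/well in Opti-MEM + 10% FBS, 2 h settle, then compound 24 h at 37 °C. Luminescence after 10 min with Amplite reagent.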
SMN2 splice enh = SMN2 splice variant enhancement; HEK293 SMN2-luciferase splicing reporter, luminescence, 30-36 h; Potency, µM (series often up to 46.1 µM), hits mostly activators; hit rate 2.8% among 210,000; further: nearly all actives have a fitted effect of over 55% in size
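HEK293 cells carry an SMN2 […]–luciferase reporter in which exon 7 inclusion puts luciferase in frame. Cells were plated 10-12 h before compound addition, then incubated 30-36 h at 37C. ONE-Glo luminescence was read; sodium butyrate at 4.5 mM final served as control.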
ELG1 genotox = genotoxicity induction in ELG1-luciferase HEK293T cells | HEK293T ELG1-luciferase reporter, luminescence, 16 h | Potency, µM (series often up to 46 µM), usual class: activators | hit rate 1.3% among 330,000 | AID 504466; further: nearly all actives have a fitted effect of over 60% in size
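DMSO vehicle served as control against compound-treated ELG1-luciferase HEK293T cells; exposure lasted 16 hr at 37 °C and 5% CO2, followed by ONE-Glo luminescence detection after 30 min.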
Rab9 promoter act = Rab9 promoter activation; Huh7 Rab9 promoter-luciferase reporter, luminescence, 24 h; Potency, µM (series often up to 9.22 µM), most hits filed as activators; hit rate 2.8% among 320,000; AID 485297; further: nearly all actives have a fitted effect of over 60% in size
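Measured in stably transfected Huh7 cells bearing a Rab9 promoter–luciferase construct: 24 h compound treatment at 37 °C, followed by luminescence detection.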
ELG1 DNA repair = ELG1-dependent DNA repair inhibition; HEK293T ELG1-luciferase reporter, luminescence, 16 h; DNA damage induced by 5-fluorouridine; Potency, µM (titrated, usually from 46.1 µM), hits mostly inhibitors; hit rate 2.3% among 330,000; further: nearly all actives have a fitted effect of over 55% in size
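DMSO vehicle served as the neutral condition. Each well held 2,000 cells given 5-fluorouridine plus compound; after 16 hr at 37 °C/5% CO2, ONE-Glo was added and luciferase measured 30 min later.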
A number is an active result; n = inactive; u = inconclusive; x = no result given; [ ] = dose if it differs, or a comment. Compounds with a hit are over-represented: about 9.2% of the library has one in this group of screens. The call rests on the fitted dose curve; in most records, active means well fitted curve in the direction sought with a large enough effect; inconclusive means small, poorly fitted or top-dose-only effect, or another doubt; inactive means no such curve, though single readings can be large; an effect the other way counts as inactive or inconclusive.

SMILES	FLuc counter	NPC1 prom act	SMN2 splice enh	ELG1 genotox	Rab9 promoter act	ELG1 DNA repair
COc1cccc(C(=O)CN2CCN(S(=O)(=O)c3cccc([N+](=O)[O-])c3)CC2)c1	n	n	n	n	n	n
C(=N\N=C\c1ccccc1)/c1ccccc1	0.95µM	n	n	n	n	u
O=C(Nc1cccc([N+](=O)[O-])c1)Nc1cccc([N+](=O)[O-])c1	n	n	n	n	n	u
COc1ccc(-n2nc(C(=O)O)c3ccccc3c2=O)c(OC)c1	n	n	n	n	n	n
COc1cc(/C=N/NC(=O)c2ccccc2NS(=O)(=O)c2cccs2)ccc1O	n	n	x	n	n	n
CN(C)c1ccc(NC(=O)c2cccc(N3C(=O)C4C5C=CC(C5)C4C3=O)c2)cc1 (stereo not drawn)	11µM	1.8µM	n	u	3.2µM	u
O=c1c2ccccc2nc2sc3ccccc3n12	5.36µM	3.98µM	14.1µM	u	3.98µM	u
O=C(CCCCl)Nc1nc(-c2ccc3c(c2)OCCO3)cs1	11µM	3.5µM	x	5.8µM	3.2µM	u
O=C(Nc1ccccc1)c1ccc(CSc2ccccn2)cc1	2.1µM	1.3µM	22µM	u	1.6µM	u
COc1ccc([C@H]2CC(=O)C=C(c3cc(F)ccc3F)C2)cc1OC	n	n	x	n	n	u
O=C1N=C(N2CCCCC2)S/C1=C/C1=Cc2ccccc2OC1	2.39µM	n	n	u	n	u
CCN(CC)C(=O)c1ccccc1NS(C)(=O)=O	n	n	x	n	n	n
Cc1ccc(COc2ccc3c(c2)OCO3)cc1	1.2µM	2.24µM	x	u	3.98µM	u
COc1ccc(-c2cn3nc4c(nc3n2)CCCC4)cc1	0.536µM	0.447µM	u	u	0.355µM	u
Cc1cc(C)n2nc(N)c(N=Nc3ccccc3)c2n1	15µM	n	x	n	n	n
CC(C)(C)c1ccc(OCc2ccc(C(=O)NN)o2)cc1	15µM	0.4µM	x	u	0.79µM	u
COc1cccc(NC(=O)Nc2ccncc2)c1	u	n	x	n	n	n
COc1cccc(/C=N/NC(=O)CCn2c3ccccc3c3ccccc32)c1	n	n	n	n	n	n
O=C(Nc1cccnc1)c1ccc(-c2ccccc2)cc1	2.4µM	u	n	u	u	u
C/C(=N\N1CCN(C2c3ccccc3-c3ccccc32)CC1)c1cccnc1	n	n	n	n	n	n
CCc1ccc2oc(C(=O)N(Cc3cccc(Cl)c3)Cc3ccco3)c(C)c2c1	n	x	n	x	x	x
COc1ccc(-c2cn3ccccc3n2)cc1	0.757µM	0.562µM	x	1.3µM	0.398µM	u
COc1cc(OC)cc(C(=O)N[C@H](C(=O)NCCc2c[nH]c3ccccc23)C(C)C)c1	n	n	n	n	n	n
Cc1nn(-c2ccccc2)c(C)c1C(=O)OCC(=O)N1c2ccccc2NC(=O)C1(C)C	n	n	n	n	n	18µM
COc1cc(N2C(=O)c3ccccc3C2=O)c(Cl)cc1C(=O)OCC(=O)N(C)C	n	n	n	n	n	n
SMILES	FLuc counter	NPC1 prom act	SMN2 splice enh	ELG1 genotox	Rab9 promoter act	ELG1 DNA repair
O=C(Nc1ncc(Cc2cccc([N+](=O)[O-])c2)s1)c1ccco1	u	n	x	n	u	n
Nc1ccc2nn(-c3ccccc3)nc2c1	3.79µM	1.58µM	x	u	1.58µM	u
Cc1cc(Cl)ccc1OCC(=O)Nc1nc(-c2cccnc2)cs1	n	n	x	n	n	n
COc1ccccc1N/C=C/c1onc(C)c1[N+](=O)[O-]	0.301µM	1µM	1.12µM	u	0.398µM	u
Clc1ccc(SCc2cc(-c3ccccc3)no2)cc1	u	n	n	n	n	u
Cc1ccc(-c2noc(CN(C(=O)CCN3C(=O)c4ccccc4C3=O)C(C)C)n2)cc1	n	n	n	n	n	n
CCC(=O)Nc1ccc2c(c1)Cc1cc(NC(=O)CC)ccc1-2	n	n	x	u	u	u
CSc1ccc(C2N=C(c3ccccc3)NO2)cc1 (stereo not drawn)	8.5µM	1.3µM	x	u	1.8µM	u
CC(=O)Nc1ccc(NC(=O)c2ccc(C)c(S(=O)(=O)Nc3cccc(C)c3)c2)cc1	n	n	x	n	n	20.6µM
CC(=O)Nc1ccc(SCC(=O)c2cc(C)n(C)c2C)cc1	n	n	n	u	n	u
CCC1(c2ccc(F)cc2)NC(=O)N(CC(=O)Nc2ccc(-c3nc4ccc(C)cc4s3)cc2)C1=O (stereo not drawn)	3.4µM	2.8µM	4µM	u	1.4µM	u
CCCCn1c(N)nc2ccccc21	n	n	n	n	n	u
Nc1ncnc2n[nH]c(Nc3ccc(F)cc3)c12	x	n	x	x	n	x
O=C(Nc1ccc2nc(-c3cccnc3)[nH]c2c1)C1CCCCC1	12µM	n	n	n	n	n
CCOc1ccc(Sc2cc(C(=O)NCc3ccccc3Cl)c3ccccc3n2)cc1	n	x	x	x	x	x
CN1/C(=C/C(=O)C2CCC2)Sc2ccccc21	16.9µM	u	u	u	u	u
COCc1nnc(NC(=O)c2cccc(NC(=O)c3ccccc3)c2)s1	19µM	n	x	n	n	n
Cc1noc(C(=O)Nc2ccc(F)cc2F)c1Cl	n	n	x	n	n	n
CC(C)CCn1c(C(C)O)nc2ccccc21 (stereo not drawn)	n	n	n	n	n	n
CC1CN(C(=O)CCC(=O)NCc2cccs2)c2cc(Cl)ccc2O1 (stereo not drawn)	n	x	x	x	x	x
CNc1ccc(S(=O)(=O)NCC(=O)OCC(=O)Nc2cccc(Cl)c2Cl)cc1[N+](=O)[O-]	n	n	n	n	n	n
CCN1CCN(Cc2c(O)ccc3c(=O)c(-c4ccccc4OC)coc23)CC1	n	n	n	n	n	n
CN1CCN(c2ccccc2NC(=S)NC(=O)c2cc3ccccc3o2)CC1	n	n	x	n	n	n
CCN(CC)CCn1c(=S)[nH]c2cc(C(=O)N3CC(C)CC(C)C3)ccc2c1=O (stereo not drawn)	n	n	x	n	n	n
COc1ccc(CCC(=O)OCC(=O)Nc2sccc2C#N)cc1	x	x	x	n	x	u
SMILES	FLuc counter	NPC1 prom act	SMN2 splice enh	ELG1 genotox	Rab9 promoter act	ELG1 DNA repair
CCOCC(=O)Nc1nc2ccccc2s1	23.9µM	3.16µM	14.1µM	u	u	u
Cc1ccc(NC(=S)N2CCC(c3ccc(C)cc3)C2)cc1 (stereo not drawn)	15µM	n	x	u	u	u
CCN1C(=O)c2ccc(C(=O)Nc3ccc4c(c3)OCO4)cc2C1=O	2.7µM	n	x	u	n	u
CCS(=O)c1ccccc1C(=O)OCC(=O)N1CCC(c2ccccc2)=N1 (stereo not drawn)	x	x	x	n	x	n
Cc1cc(C)cc(C(=O)NC(=S)Nc2ccc(Cc3ccncc3)cc2)c1	n	n	n	n	n	u
CC(C)(C)c1ccc(C(=O)Nc2cccc3ncccc23)cc1	13.5µM	n	x	n	n	n
CN(C)c1ccc(/C=C/c2nc3ccccc3s2)cc1	0.107µM	n	n	n	u	n

Screening data: PubChem, National Center for Advancing Translational Sciences (NCATS)
